A selection: hits, their analogues and other compounds. The true share with any hit is near 21%.
Gal4-VP16 FLuc: inhibits Gal4-VP16 luciferase reporter, ROR gamma counter-screen; Drosophila S2 Gal4-VP16 UAS-luciferase, luminescence, 20 h; Potency, µM (doses to about 53.6 µM), for inactives: top-dose activity, negative = inhibition, most hits filed as inhibitors; hit rate 3.5% among 310,000;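 note: Gal4-VP16 expression switched on by copper sulfate through the metallothionein promoter; potency is the fitted concentration of half-maximal effect; nearly all actives have a fitted effect of over 50% in size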
TDP1 cell noCPT: qHTS for Inhibitors of human tyrosyl-DNA phosphodiesterase 1 (TDP1): qHTS in cells in absence of CPT; Potency, µM (doses to about 46.2 µM), without a hit: top-dose activity change, negative = growth inhibition, actives largely listed as inhibitors; AID 686978, 2013; hit rate 15% among 420,000; DT40 Tdp1-/- hTDP1 cells, no CPT, ATP luminescence, 48 h; note: potency is the fitted concentration of half-maximal effect; nearly all actives have a fitted effect of over 55% in size
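A cellular qHTS used chicken DT40 cells lacking endogenous Tdp1 but carrying stably transfected human TDP1. Compounds were applied without camptothecin, and cell growth kinetics were judged by ATP-dependent luminescence after ≥48 hr.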
RORgamma inh: ROR gamma (mouse) transcription inhibition; Drosophila S2 Gal4-RORgamma UAS-luciferase reporter, 20 h; hit rate 5.4% among 310,000; P51450; AID 2551; Potency, µM (doses to about 53.6 µM), for inactives: at the top dose activity change, negative = inhibition, usual class: inhibitors; note: potency is the fitted concentration of half-maximal effect; nearly all actives have a fitted effect of over 60% in size
Target sequence (P51450 whole entry, looked up, the tested form may be a part): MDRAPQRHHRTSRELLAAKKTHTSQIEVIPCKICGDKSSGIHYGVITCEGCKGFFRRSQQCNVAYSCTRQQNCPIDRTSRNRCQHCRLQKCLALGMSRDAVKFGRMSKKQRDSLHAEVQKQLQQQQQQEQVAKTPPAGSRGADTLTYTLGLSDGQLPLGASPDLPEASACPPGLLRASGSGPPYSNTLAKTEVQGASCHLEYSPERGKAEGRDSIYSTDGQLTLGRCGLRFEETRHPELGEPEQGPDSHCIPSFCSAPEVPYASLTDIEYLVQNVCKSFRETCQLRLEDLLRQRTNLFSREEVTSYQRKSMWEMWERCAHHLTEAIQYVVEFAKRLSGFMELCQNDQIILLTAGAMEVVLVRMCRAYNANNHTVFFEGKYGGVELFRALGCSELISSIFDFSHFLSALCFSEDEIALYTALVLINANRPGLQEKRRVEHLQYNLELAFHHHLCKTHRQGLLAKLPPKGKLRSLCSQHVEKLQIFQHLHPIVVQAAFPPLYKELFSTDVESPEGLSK
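A Gal4/UAS one-hybrid system in insect cells: metallothionein-promoter Gal4–ROR gamma fusion plus Photinus luciferase reporter. Copper sulfate 700 uM final, 20 hr ambient incubation, luminescent detection after 10 min with reagent.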
ELG1 DNA repair: inhibitors of ELG1-dependent DNA repair in HEK293T cells; AID 504467; HEK293T ELG1-luciferase reporter, luminescence, 16 h; DNA damage induced by 5-fluorouridine; hit rate 2.3% among 330,000; Potency, µM (highest dose often 46.1 µM), for inactives: at the highest dose activity change, negative = inhibition, actives largely listed as inhibitors; note: potency is the fitted concentration of half-maximal effect; nearly all actives have a fitted effect of over 55% in size
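Overnight (16 hr) co-exposure of 2,000 cells/well to 5-fluorouridine and compound at 37 °C preceded detection. Luciferase was quantified via ONE-Glo luminescence; loss of signal denotes inhibition.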
DT40 TDP1 CPT: growth inhibition of DT40 Tdp1-/-;hTDP1 cells with camptothecin (screen for TDP1 inhibitors). chicken DT40 Tdp1-/-;hTDP1 cells + 20 nM CPT, ATP luminescence, 48 h. Potency, µM (highest dose often 46.2 µM), inactives show at the highest dose activity change, negative = growth inhibition, usual class: inhibitors. hit rate 12% among 420,000; note: potency is the fitted concentration of half-maximal effect; nearly all actives have a fitted effect of over 55% in size
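Chicken DT40 Tdp1-/- cells complemented with human TDP1, 400 cells/well, exposed to compounds plus 20 nM camptothecin for at least 48 h at 37 C; viability read as ATP content by CellTiter-Glo luminescence.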
IL-1B inflam inh: inflammasome signaling inhibition, IL-1 beta readout. activity change, % at 57.5 µM. hit rate 4.7% among 360,000. THP-1 LPS/ATP IL-1B secretion, AlphaLISA, 16 h; active compounds read low; in the data active = activity change below about -50%; inconclusive = mostly about -30% to -49%
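Secreted IL-1B measured by AlphaLISA bead assay after 16 h compound exposure of THP-1 cells; compounds (final up to 57.5 uM) added 1 h before LPS (250 ng/mL) and ATP (1.25 mM) stimulation; lower signal means less secretion.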
An asterisk follows results filed as active; u = inconclusive; x = not tested or not shown; [ ] = dose if it differs, or a comment. Unless noted, calls come from the whole dose curve; as a rule, active = well fitted curve in the direction sought with a large enough effect; inconclusive = small, poorly fitted or top-dose-only effect, or another doubt; inactive = no such curve, though single readings can be large; an effect the other way counts as inactive or inconclusive. % is set by controls: 0 for no effect and ±100 for the full control effect.

SMILES | Gal4-VP16 FLuc | TDP1 cell noCPT | RORgamma inh | ELG1 DNA repair | DT40 TDP1 CPT | IL-1B inflam inh
COc1ccc(-c2csc(N3CCN(C(=O)c4ccccc4)CC3)n2)cc1 | -3% | u | 17% | u | u | -19
COc1cccc(NC(=O)N2CCc3nc(Nc4cc(Cl)cc(Cl)c4)ncc3C2)c1 | x | 23µM* | x | x | u | -54*
CCC1CN(Cc2cccn2-c2ccccn2)Cc2cc(OC)ccc2O1 (stereo unspecified) | x | u | x | x | -9%[9.04 µM] | x
O=C(NN1CCOCC1)c1cc(Cl)ccc1Cl | -1% | 2% | -13% | -2% | 5% | 0
CCCCCNC(=O)C1C(=O)Nc2ccccc2C(=O)N1c1c(C)cccc1C (stereo unspecified) | x | -20% | x | x | 5% | 9
CCCS(=O)(=O)NC(=O)C1(C)CCCN(C(=O)c2c(C)noc2C)C1 (stereo unspecified) | x | -8% | x | x | 7% | 19
O=c1c(-c2ccccc2)nc2cncnc2n1Cc1ccccc1 | 5% | u | 16% | x | u | x
COCCNC(=S)N/N=C(\C)c1ccc(O)cc1 | u | u | 22µM* | u | u | 8
O=S(=O)(NCCS(=O)(=O)N1CCN(c2ccc(F)cc2)CC1)c1ccccc1 | x | u | x | x | u | -6
COc1ccc(NC(=O)c2sc(=O)n(Cc3cccc(C(F)(F)F)c3)c2C)cc1OC | x | u | x | x | u | -23
Nc1nc(Nc2ccccc2F)sc1C(=O)c1ccccc1 | -1% | u | -24% | u | 12µM* | -20
COc1cccc(-c2nc3ccccc3s2)c1 | u | 4% | -24% | u | -18% | 0
O=C(COC(=O)CCC(=O)c1ccc(F)cc1)Nc1cccc(S(=O)(=O)N2CCOCC2)c1 | 3% | 1% | 7% | 2% | -19% | 4
Cc1cc(C)cc(NC(=S)Nc2cccc3ccccc23)c1 | 22% | -24% | 22% | u | u | 1
COc1cccc(Nc2nc(C(N)Cc3ccc(Cl)cc3)cs2)n1 (stereo unspecified) | x | 6.5µM* | x | x | 6.5µM* | -67*
COc1cc(NC(=O)COC(=O)c2[nH]c(C)c(C(C)=O)c2C)cc(OC)c1 | x | u | x | 7.3µM* | u | 1
CCc1ccc(NCc2nc3ccccc3c(=O)[nH]2)cc1 | u | -12% | u | u | -10% | 22
CCc1ccccc1N(CC)C(=O)c1cn(CC)c(=O)c2cc(OC)c(OC)cc12 | -9% | 21µM* | 8% | u | u | -8
Cc1ccc(S(=O)(=O)N2CCN(C(=O)CCC(=O)Nc3ccc(F)cc3F)CC2)cc1 | x | -12% | x | -6% | -26% | u
Cc1cc(C)n2c(SCc3ccc(Cl)cc3Cl)nnc2n1 | u | 18µM* | -1% | -7% | u | -2
OCC1CCCN(Cc2cn(Cc3ccccc3)nc2-c2cc3ccccc3o2)C1 (stereo unspecified) | 7% | u | -1% | -5% | -27% | -62*
Cc1ccc2nc(-c3cc(NC(=O)c4ccc5c(c4)OCCO5)ccc3Cl)oc2c1 | x | 16µM* | x | x | u | x
CC1CCCCC12NC(=O)N(CC(=O)NCc1ccco1)C2=O (stereo unspecified) | x | -16% | x | -2% | -13% | -11
COc1cccc(Nc2nc(C(N)Cc3ccc(C(F)(F)F)cc3)cs2)n1 (stereo unspecified) | x | 12µM* | x | x | 9.2µM* | u

Assay outcomes as filed in PubChem BioAssay.
